High-throughput results as filed in PubChem.
RecA intein inh: Mtb RecA intein splicing inhibitors, primary screen, biochemical, fluorescence, HTS | cell-free RecA intein splicing | inhibition, % (no concentration beside the values) | hit rate 0.75% among 290,000 | AID 2221, 2009; in the data active means inhibition above about 30%; inconclusive means no clear call, values can overlap the other calls;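 further: 0% = vehicle wells and 100% = reference inhibitor control wells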
Target sequence (P9WHJ3 whole entry, looked up): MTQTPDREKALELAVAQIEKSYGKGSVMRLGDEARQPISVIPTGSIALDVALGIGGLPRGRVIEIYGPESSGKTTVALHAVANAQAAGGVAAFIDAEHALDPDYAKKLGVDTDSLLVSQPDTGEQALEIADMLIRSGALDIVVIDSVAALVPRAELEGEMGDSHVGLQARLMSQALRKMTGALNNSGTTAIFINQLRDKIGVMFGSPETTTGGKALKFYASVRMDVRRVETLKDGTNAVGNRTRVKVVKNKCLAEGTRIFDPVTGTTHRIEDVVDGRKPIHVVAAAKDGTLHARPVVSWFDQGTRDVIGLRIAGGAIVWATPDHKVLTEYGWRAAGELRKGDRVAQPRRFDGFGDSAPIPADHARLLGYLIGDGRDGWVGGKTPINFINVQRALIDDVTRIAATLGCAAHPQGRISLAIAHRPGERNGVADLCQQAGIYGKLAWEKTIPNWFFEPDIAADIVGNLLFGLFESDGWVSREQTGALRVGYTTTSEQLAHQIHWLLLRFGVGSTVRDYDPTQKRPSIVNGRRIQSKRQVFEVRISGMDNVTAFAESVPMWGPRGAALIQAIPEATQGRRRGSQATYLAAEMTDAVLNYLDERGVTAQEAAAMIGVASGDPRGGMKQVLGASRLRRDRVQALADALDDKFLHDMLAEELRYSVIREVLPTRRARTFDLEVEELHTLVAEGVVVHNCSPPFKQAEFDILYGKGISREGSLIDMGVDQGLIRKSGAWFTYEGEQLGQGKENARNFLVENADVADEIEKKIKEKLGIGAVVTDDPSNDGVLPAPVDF
Mtb UGM inh: M. tuberculosis UGM enzyme inhibitors, primary screen, biochemical, fluorescence polarization, single point; UDP-galactopyranose mutase (Mycobacterium tuberculosis (strain ATCC 25618 / H37Rv)), …; purified UGM, fluorescence polarization probe displacement; inhibition, % at 10 µM; hit rate 0.06% among 320,000; in the data active means inhibition above about 10%, passing the limit was not always enough; inconclusive means no clear call, values can overlap the other calls
Rv3671c inh: Rv3671c serine protease inhibitors, primary screen, biochemical, fluorescence polarization, M. tuberculosis H37Rv; AID 2606, 2010; hit rate 0.048% among 320,000; inhibition, % at 5.96 µM; P9WHR9; in the data active means inhibition above about 38%;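 further: extracellular domain of Rv3671c used as enzyme; 0% = enzyme with DMSO and 100% = no enzyme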
Mtb hypoxia rep: PubChem AID 1159583; M. tuberculosis hypoxia-regulated fluorescent reporter, fluorescence; fluorescence inhibition, % (no concentration beside the values); hit rate 0.1% among 300,000; in the data active means fluorescence inhibition mostly above about 23%, no sharp cut-off; inactive means mostly below about 17%
Mtb betalactam: beta-lactam sensitization of Mtb H37Rv, H37Rv | M. tuberculosis H37Rv growth with meropenem, percent inhibition | inhibition, % at 25 µM | hit rate 0.27% among 330,000 | AID 434955, 2010; call rule not given here;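 further: growth measured after seven days incubation then overnight dye step; 0% = bacteria only wells and 100% = bacteria with antibiotic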
* marks the source's active call; other numbers are inactive results; ? = inconclusive; . = no result given. Hits are enriched below; roughly 0.77% of the tested compounds scored in any of these assays.

SMILES	RecA intein inh	Mtb UGM inh	Rv3671c inh	Mtb hypoxia rep	Mtb betalactam
Cc1ccc(C)c(NC(=S)/C(=C(\[O-])c2ccc(OC(F)F)cc2)[n+]2ccccc2)c1	32.6*	-0.8	-3.0	3.4	0.3
COc1cc(/C=C2/C(=O)N(c3ccc(C(=O)O)cc3)N=C2C)cc(OC)c1O	2.1	1.8	.	-3.9	4.7
O=C1C=C(c2cc3ccccc3s2)CC(c2ccc(F)cc2)C1 (configuration not stated)	.	.	.	8.3	.
COc1cc(C2C(C#N)=C(N)Oc3c2c(-c2ccccc2)nn3-c2ccccc2)cc(OC)c1OC (configuration not stated)	69.6*	-2.4	6.8	-3.8	3.4
CC(CC(=O)Nc1cc(C)ccn1)=NNC(=O)c1ccccc1C	.	.	.	15.0	.
CCCc1[nH]nc2c1C(c1ccc(OCCN3CCOCC3)c(OCC)c1)C(C#N)=C(N)O2 (configuration not stated)	44.4*	-0.8	-3.0	10.2	6.5
ClC(Cl)(Cl)c1nc2ccccc2n2nncc12	54.9*	0.4	-11.4	.	8.0
CC1COC(=O)C(CC(=O)OC(C)(C)C)CC=CCC(CC(=O)N(CCO)Cc2ccccc2)C(=O)N1 (configuration not stated)	.	.	.	-3.3	.
C#CCOCCOCCOCCNc1nc(N2CCOCC2)nc(N2CCN(C(=O)CCCCCCCCCCNC(=O)C(CCC(=O)O)n3cc(CCCCCN)nn3)CC2)n1 (configuration not stated)	.	.	.	10.1	.
CC1CN(C(C)CO)C(=O)Cc2cc(NS(C)(=O)=O)ccc2OC1CN(C)CC1CC1 (configuration not stated)	.	.	.	11.2	.
Cc1ccc(NC(=O)c2cc(S(=O)(=O)N(C)C)ccc2N2CCCC2)cc1S(=O)(=O)N(C)C	2.4	1.1	7.5	-4.9	-2.6
CCOC(=O)N1CCN(C(=O)CSc2nc(-c3cccc(C)c3)ns2)CC1	0.5	-1.0	-0.6	44.1*	100.2
Cc1cc(C)n2nc(N)c(N=Nc3ccccc3)c2n1	3.0	-0.3	-31.4	83.9*	97.7
Cc1ccc(C)c(NC(=O)CN(C)C(=O)c2ccc(S(=O)(=O)N3CCCCCC3)cc2)c1	.	-1.1	3.2	31.3*	2.9
Cc1cc2nc3c(=O)[nH]c(=S)[nH]c3nc2cc1NC(=O)C(F)(F)F	-73.2	18.8*	20.9	-2.2	-1.7
COCCNC(=O)C1CC1C(NP(=O)(c1ccccc1)c1ccccc1)c1ccccc1 (configuration not stated)	.	.	.	2.6	.
CC(C)(C)OC(=O)NCCCCC(NC(=O)c1nc[nH]c1C(=O)NCC(=O)OCc1ccccc1)C(=O)OC(C)(C)C (configuration not stated)	.	.	.	12.6	.
CCOC(=O)C=Cc1ccccc1S(=O)(=O)NC(C)(C)C	.	.	.	11.6	.
Cc1sc(NC(=O)/C=C/C(=O)O)c(C(N)=O)c1-c1ccc(C(C)(C)C)cc1	61.3*	1.1	2.6	13.8	4.2
COc1ccc(C2C3C(=O)N(C(C)(C)C)C(=O)C3[C@]3(C)C(=O)N(c4ccccc4)C(=O)N23)cc1 (some centres not stated)	.	.	.	-1.1	.
COC(=O)C1=C(c2cccc(C#N)c2)CC2CCC1N2C(=O)NCCOc1ccccc1 (configuration not stated)	.	.	.	6.8	.
O=C1N=NC2=C1c1c3ccccc3c(O)n1CC2	56.2*	0.8	-6.8	15.3	4.1
Cc1cc(C)n(-c2ccc(C(=O)O)cc2)n1	-1.2	0.7	2.8	9.0	-0.1
COc1ccc(C2CC(=O)C=C(c3ccc4c(c3)sc3ccccc34)C2)cc1 (configuration not stated)	.	.	.	12.7	.
O=P(CCCCCCCCCP(=O)(c1ccccc1)c1ccccc1)(c1ccccc1)c1ccccc1	60.2*	1.7	2.4	-1.4	23.2
SMILES	RecA intein inh	Mtb UGM inh	Rv3671c inh	Mtb hypoxia rep	Mtb betalactam
Cc1ccc(N(CCC#N)C(=O)CCl)cc1C	56.2*	2.7	-1.9	38.5*	99.4
O=C(Cn1nnc(-c2ccc(F)cc2)n1)Nc1cccc(S(=O)(=O)N2CCCC2)c1	.	1.9	-33.1	34.5*	10.9
COc1ccc(/C=N/NC(=O)c2nn(-c3ccccc3)c(=O)c3c(N)scc23)cc1	67.7*	-0.1	-49.0	.	-5.3
CCOC(=O)c1c(NC(=O)/C=C\C(=O)O)sc(C)c1-c1ccccc1	56.3*	1.8	5.1	.	-6.7
CCCCCCSc1ccc(C2N[C@@](CC(C)C)(C(=O)OC)C3C(=O)N(CC)C(=O)C23)cc1 (some centres not stated)	.	.	.	6.5	.
Cn1cnc([N+](=O)[O-])c1Sc1nc2ccccc2[nH]1	13.2	5.1	-1.5	-0.2	93.4
CC1CN=C(N(C)C)N1CCc1ccc(F)cc1 (configuration not stated)	.	.	.	8.9	.
COc1ccccc1/C=C/C1(C(=O)NC2CCCC2)CC(=O)N1c1ccc(C)cc1 (configuration not stated)	34.4*	-0.8	-4.4	7.4	-7.2
Oc1c(Cl)cc(Cl)cc1C=Nc1ccccc1N1CCCC1	-18.4	0.0	7.5	.	1.0
CCCCCCCCCCn1c2c(c(=N)c3c1CCC3)CCC2	31.7*	-2.1	6.1	13.2	100.1
COC(=O)CCC(=O)OC1(C)C(=O)C2=CN(CCCCO)C(c3ccc(OC)cc3)=CC2=C(Br)C1=O (configuration not stated)	48.4*	3.1	-21.6	.	16.2
Cc1cc(Cl)cc2c(N=Nc3ccccc3C(=O)O)c(O)[nH]c12	2.3	-0.5	-0.4	-0.2	13.1
COC(=O)COc1ccc(C(=O)OC)cc1	-0.4	-1.6	-5.3	0.3	95.8
COc1ccc(N2C(=O)/C(=C\c3ccco3)N=C2SCC(=O)NC(C)(C)C)cc1Cl	38.0*	.	0.2	10.3	-6.2
CC(C)(C)CC(=O)Nc1cc(S(=O)(=O)N2CCCCCC2)ccc1Cl	3.2	0.4	-2.6	13.1	-4.7
O=C(Oc1ccc(-c2nnco2)cc1)c1ccco1	46.8*	2.0	0.6	5.3	1.2
Nc1ccc2nc3c(=O)n(C4CCCCC4)c(=O)[nH]c3nc2c1	-188.1	36.5*	7.3	-30.1	2.2
CCCc1[nH]nc2c1C(c1ccc(O)cc1OCC)C(C#N)=C(N)O2 (configuration not stated)	78.3*	-3.1	-2.2	.	-3.7
NC(=NOC(=O)C=Cc1ccccc1)c1ccccn1	.	.	.	-1.7	.
CCOc1cc(/C=C(\C#N)C(=O)Nc2cccc(C(=O)O)c2)ccc1OCc1ccccc1Cl	.	0.8	2.4	.	4.0
COC(=O)C1=C(c2ccccc2)CC2CCC1N2C(=O)N1CCCC1 (configuration not stated)	.	.	.	-0.9	.
COc1ccc(Oc2c(OC)cc([N+](=O)[O-])c3ncccc23)cc1	.	.	.	6.6	.
Cc1ccc(-c2csc3nc[nH]c(=O)c23)c(C)c1	0.2	4.3	-5.5	3.4	-2.4
Cn1nnnc1Sc1ncnc2scc(-c3ccc(F)cc3)c12	32.4*	0.3	-13.8	5.3	79.0
